{"source": "PubChem BioAssay (NCATS)", "note": "Inconclusive results are not listed. A number with no mark means an inactive call. The source made the active and inactive calls. Calls follow the shape of the dose curve; as a rule, active = well fitted inhibition curve with a large enough effect; inconclusive = small, poorly fitted or top-dose-only effect; inactive = flat fitted curve, though single readings scatter. Potency is read from the fitted curve at half-maximal effect."}
{"system": "ATS189", "experiment": "qHTS profiling for inhibitors of Plasmodium falciparum proliferation (AID 504749); also: nearly all actives have a fitted effect of over 60% in size;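 as to activity, negative = inhibition: 0% = DMSO vehicle and full inhibition = artemisinin control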", "details": "P. falciparum in erythrocytes, SYBR Green DNA, 72 h; series mostly up to 28.7 µM; activity, negative = inhibition: at the top concentration", "outline": "(§1)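 Each compound contacts P. falciparum-infected red blood cells for 72 h at 37 C; lysis buffer (Tris, EDTA, saponin, Triton X, SYBR Green I) is added and fluorescence measured next morning; values normalized to controls.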", "units": {"activity, negative = inhibition": "%"}}
{"smiles": "CC(C)NC(C)Cc1ccc(I)cc1", "note": "(centres undefined)", "activity, negative = inhibition": -16.1}
{"smiles": "CCCCc1ccc(C(=O)O)nc1", "activity, negative = inhibition": 6.42}
{"smiles": "NC(=O)CN1CC(O)CC1=O", "note": "(centres undefined)", "activity, negative = inhibition": 16.3}
{"smiles": "CCCN1CCC[C@H](c2cccc(O)c2)C1", "activity, negative = inhibition": -8.86}
{"smiles": "O=C(O)C(Cl)Cl", "activity, negative = inhibition": 13.2}
{"smiles": "CC(=O)[O][Hg][c]1ccccc1", "Potency": "11.2 µM (active)"}
{"smiles": "C=CCN1CC[C@]23CCCCC2[C@H]1Cc1ccc(O)cc13", "note": "(some centres undefined)", "activity, negative = inhibition": 11.1}
{"smiles": "c1ccc(C2(c3ccccc3)CC2C2=NCCN2)cc1", "note": "(centres undefined)", "activity, negative = inhibition": -16}
{"smiles": "Cc1ccc(Cl)c(O)c1", "activity, negative = inhibition": -8.81}
{"smiles": "CN1C2CCC1CC(OC(=O)c1cc(Cl)cc(Cl)c1)C2", "note": "(centres undefined)", "activity, negative = inhibition": -9.79}
{"smiles": "O=[N+]([O-])c1ccc([As](=O)(O)O)cc1", "Potency": "7.08 µM (active)"}
{"smiles": "C1CCC(NC2CCCCC2)CC1", "activity, negative = inhibition": 1.25}
{"smiles": "Cc1cc(O)ccc1Cl", "activity, negative = inhibition": -7.86}
{"smiles": "CCCCCCCCCC(CC)c1ccc(S(=O)(=O)O)cc1", "note": "(centres undefined)", "activity, negative = inhibition": -12.5}
{"smiles": "CC[N+]1(CCOC(=O)C(O)(c2ccccc2)c2ccccc2)CCCCC1", "activity, negative = inhibition": 4.88}
{"smiles": "O=C(O)COc1ccccc1", "activity, negative = inhibition": 4.46}
{"smiles": "CN[C@@H]1C[C@@H](c2ccc(Cl)c(Cl)c2)c2ccccc21", "activity, negative = inhibition": -5.81}
{"system": "ATS95", "experiment": "qHTS profiling for inhibitors of Plasmodium falciparum proliferation (AID 504749); also: nearly all actives have a fitted effect of over 60% in size;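 as to activity, negative = inhibition: 0% = DMSO vehicle and full inhibition = artemisinin control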", "details": "P. falciparum in erythrocytes, SYBR Green DNA, 72 h; series mostly up to 28.7 µM; activity, negative = inhibition: at the top concentration", "outline": "as §1", "units": {"activity, negative = inhibition": "%"}}
{"smiles": "CC(C)NC(C)Cc1ccc(I)cc1", "note": "(centres undefined)", "activity, negative = inhibition": -1.59}
{"smiles": "CCCCc1ccc(C(=O)O)nc1", "activity, negative = inhibition": -6.77}
{"smiles": "NC(=O)CN1CC(O)CC1=O", "note": "(centres undefined)", "activity, negative = inhibition": 6.62}
{"smiles": "CCCN1CCC[C@H](c2cccc(O)c2)C1", "activity, negative = inhibition": -2.21}
{"smiles": "O=C(O)C(Cl)Cl", "activity, negative = inhibition": 1.62}
{"smiles": "CC(=O)[O][Hg][c]1ccccc1", "Potency": "4.47 µM (active)"}
{"smiles": "C=CCN1CC[C@]23CCCCC2[C@H]1Cc1ccc(O)cc13", "note": "(some centres undefined)", "activity, negative = inhibition": 12.1}
{"smiles": "c1ccc(C2(c3ccccc3)CC2C2=NCCN2)cc1", "note": "(centres undefined)", "activity, negative = inhibition": -8.88}
{"smiles": "Cc1ccc(Cl)c(O)c1", "activity, negative = inhibition": 8.01}
{"smiles": "CN1C2CCC1CC(OC(=O)c1cc(Cl)cc(Cl)c1)C2", "note": "(centres undefined)", "activity, negative = inhibition": -10.9}
{"smiles": "O=[N+]([O-])c1ccc([As](=O)(O)O)cc1", "Potency": "11.2 µM (active)"}
{"smiles": "COC(C)(C)CCCC(C)C/C=C/C(C)=C/C(=O)OC(C)C", "note": "(centres undefined)", "activity, negative = inhibition": -22.8}
{"smiles": "C1CCC(NC2CCCCC2)CC1", "activity, negative = inhibition": 3.57}
{"smiles": "Cc1cc(O)ccc1Cl", "activity, negative = inhibition": 9.29}
{"smiles": "CCCCCCCCCC(CC)c1ccc(S(=O)(=O)O)cc1", "note": "(centres undefined)", "activity, negative = inhibition": -0.173}
{"smiles": "CC[N+]1(CCOC(=O)C(O)(c2ccccc2)c2ccccc2)CCCCC1", "activity, negative = inhibition": -17.6}
{"smiles": "O=C(O)COc1ccccc1", "activity, negative = inhibition": 12}
{"system": "C2A", "experiment": "qHTS profiling for inhibitors of Plasmodium falciparum proliferation (AID 504749); also: nearly all actives have a fitted effect of over 60% in size;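 as to activity, negative = inhibition: 0% = DMSO vehicle and full inhibition = artemisinin control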", "details": "P. falciparum in erythrocytes, SYBR Green DNA, 72 h; series mostly up to 28.7 µM; activity, negative = inhibition: at the top concentration", "outline": "as §1", "units": {"activity, negative = inhibition": "%"}}
{"smiles": "CCCCCCCCCCCCCCCC[N+](C)(C)C", "Potency": "8.91 µM (active)"}
{"smiles": "CC(C)NC(C)Cc1ccc(I)cc1", "note": "(centres undefined)", "activity, negative = inhibition": -6.2}
{"smiles": "CCCCc1ccc(C(=O)O)nc1", "activity, negative = inhibition": -11.2}
{"smiles": "NC(=O)CN1CC(O)CC1=O", "note": "(centres undefined)", "activity, negative = inhibition": 4.42}
{"smiles": "CCCN1CCC[C@H](c2cccc(O)c2)C1", "activity, negative = inhibition": -2.96}
{"smiles": "O=C(O)C(Cl)Cl", "activity, negative = inhibition": 13.6}
{"smiles": "C=CCN1CC[C@]23CCCCC2[C@H]1Cc1ccc(O)cc13", "note": "(some centres undefined)", "activity, negative = inhibition": -0.787}
{"smiles": "c1ccc(C2(c3ccccc3)CC2C2=NCCN2)cc1", "note": "(centres undefined)", "activity, negative = inhibition": -1.29}
{"smiles": "Cc1ccc(Cl)c(O)c1", "activity, negative = inhibition": 0.392}
{"smiles": "CN1C2CCC1CC(OC(=O)c1cc(Cl)cc(Cl)c1)C2", "note": "(centres undefined)", "activity, negative = inhibition": -14}
{"smiles": "COC(C)(C)CCCC(C)C/C=C/C(C)=C/C(=O)OC(C)C", "note": "(centres undefined)", "activity, negative = inhibition": -26.5}
{"smiles": "C1CCC(NC2CCCCC2)CC1", "activity, negative = inhibition": -5.58}
{"smiles": "Cc1cc(O)ccc1Cl", "activity, negative = inhibition": 5.41}
{"smiles": "CCCCCCCCCC(CC)c1ccc(S(=O)(=O)O)cc1", "note": "(centres undefined)", "activity, negative = inhibition": -1.03}
{"smiles": "CC[N+]1(CCOC(=O)C(O)(c2ccccc2)c2ccccc2)CCCCC1", "activity, negative = inhibition": -2.33}
{"smiles": "O=C(O)COc1ccccc1", "activity, negative = inhibition": 0.796}
{"smiles": "CN[C@@H]1C[C@@H](c2ccc(Cl)c(Cl)c2)c2ccccc21", "activity, negative = inhibition": -24}
{"system": "CP185", "experiment": "qHTS profiling for inhibitors of Plasmodium falciparum proliferation (AID 504749); also: nearly all actives have a fitted effect of over 60% in size;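 as to activity, negative = inhibition: 0% = DMSO vehicle and full inhibition = artemisinin control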", "details": "P. falciparum in erythrocytes, SYBR Green DNA, 72 h; series mostly up to 28.7 µM; activity, negative = inhibition: at the top concentration", "outline": "as §1", "units": {"activity, negative = inhibition": "%"}}
{"smiles": "CC(C)NC(C)Cc1ccc(I)cc1", "note": "(centres undefined)", "activity, negative = inhibition": -4.75}
{"smiles": "CCCCc1ccc(C(=O)O)nc1", "activity, negative = inhibition": -4.13}
{"smiles": "NC(=O)CN1CC(O)CC1=O", "note": "(centres undefined)", "activity, negative = inhibition": 2.92}
{"smiles": "CCCN1CCC[C@H](c2cccc(O)c2)C1", "activity, negative = inhibition": 0.591}
{"smiles": "O=C(O)C(Cl)Cl", "activity, negative = inhibition": 3.1}
{"smiles": "CC(=O)[O][Hg][c]1ccccc1", "Potency": "5.01 µM (active)"}
{"smiles": "C=CCN1CC[C@]23CCCCC2[C@H]1Cc1ccc(O)cc13", "note": "(some centres undefined)", "activity, negative = inhibition": 5.88}
{"smiles": "c1ccc(C2(c3ccccc3)CC2C2=NCCN2)cc1", "note": "(centres undefined)", "activity, negative = inhibition": -20.2}
{"smiles": "Cc1ccc(Cl)c(O)c1", "activity, negative = inhibition": 1.29}
{"smiles": "CN1C2CCC1CC(OC(=O)c1cc(Cl)cc(Cl)c1)C2", "note": "(centres undefined)", "activity, negative = inhibition": -4.43}
{"smiles": "O=[N+]([O-])c1ccc([As](=O)(O)O)cc1", "Potency": "8.91 µM (active)"}
{"smiles": "COC(C)(C)CCCC(C)C/C=C/C(C)=C/C(=O)OC(C)C", "note": "(centres undefined)", "activity, negative = inhibition": -13.7}
{"smiles": "C1CCC(NC2CCCCC2)CC1", "activity, negative = inhibition": 4.64}
{"smiles": "Cc1cc(O)ccc1Cl", "activity, negative = inhibition": -0.036}
{"smiles": "CCCCCCCCCC(CC)c1ccc(S(=O)(=O)O)cc1", "note": "(centres undefined)", "activity, negative = inhibition": 1.33}
{"smiles": "O=C(O)COc1ccccc1", "activity, negative = inhibition": 0.404}
{"system": "CP191", "experiment": "qHTS profiling for inhibitors of Plasmodium falciparum proliferation (AID 504749); also: nearly all actives have a fitted effect of over 60% in size", "details": "P. falciparum in erythrocytes, SYBR Green DNA, 72 h; series mostly up to 28.7 µM; activity, negative = inhibition: at the top concentration", "outline": "as §1", "units": {"activity, negative = inhibition": "%"}}
{"smiles": "C[C@]12CCC(=O)C(O)=C1CC[C@@H]1[C@H]3CCC(=O)[C@@]3(C)CC[C@@H]12", "activity, negative = inhibition": -14.5}
{"smiles": "CC(C)NC(C)Cc1ccc(I)cc1", "note": "(centres undefined)", "activity, negative = inhibition": -12.6}
{"smiles": "CCCCc1ccc(C(=O)O)nc1", "activity, negative = inhibition": -16.3}
{"smiles": "NC(=O)CN1CC(O)CC1=O", "note": "(centres undefined)", "activity, negative = inhibition": 4.83}
{"smiles": "CCCN1CCC[C@H](c2cccc(O)c2)C1", "activity, negative = inhibition": -14.7}
{"smiles": "O=C(O)C(Cl)Cl", "activity, negative = inhibition": 6.61}
{"smiles": "CC(=O)[O][Hg][c]1ccccc1", "Potency": "8.91 µM (active)"}
{"smiles": "C=CCN1CC[C@]23CCCCC2[C@H]1Cc1ccc(O)cc13", "note": "(some centres undefined)", "activity, negative = inhibition": 3.48}
{"smiles": "Cc1ccc(Cl)c(O)c1", "activity, negative = inhibition": 9.48}
{"smiles": "CN1C2CCC1CC(OC(=O)c1cc(Cl)cc(Cl)c1)C2", "note": "(centres undefined)", "activity, negative = inhibition": -18}
{"smiles": "O=[N+]([O-])c1ccc([As](=O)(O)O)cc1", "Potency": "6.31 µM (active)"}
{"smiles": "C1CCC(NC2CCCCC2)CC1", "activity, negative = inhibition": 3.69}
{"smiles": "Cc1cc(O)ccc1Cl", "activity, negative = inhibition": 7.87}
{"smiles": "CCCCCCCCCC(CC)c1ccc(S(=O)(=O)O)cc1", "note": "(centres undefined)", "activity, negative = inhibition": 6.75}
{"smiles": "CC[N+]1(CCOC(=O)C(O)(c2ccccc2)c2ccccc2)CCCCC1", "activity, negative = inhibition": -17.8}
{"smiles": "O=C(O)COc1ccccc1", "activity, negative = inhibition": -3.73}
{"smiles": "CN[C@@H]1C[C@@H](c2ccc(Cl)c(Cl)c2)c2ccccc21", "activity, negative = inhibition": -28.6}
